Sampled rows, rich in hits. Any-hit rate of the full collection: about 19%.
Pf growth 96h: P. falciparum growth inhibition at 96 hour, primary screen for plastid delayed-death inhibitors; P. falciparum luciferase reporter growth, 96 h; Potency, µM (highest dose often 28.7 µM), inactives show at the top dose activity change, negative = inhibition, usual class: inhibitors; actives 6.9% (n = 320,000); also: potency is read from the fitted curve at half-maximal effect; % is scaled to controls: 0 for no effect and ±100 for the full control effect
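Compounds incubated with erythrocytes infected by luciferase-expressing P. falciparum (2% hematocrit, 0.05% parasitemia final) for 96 hours, 37 C in 5% CO2. Growth inhibition scored as decreased luciferase luminescence.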
AMA1-RON2 inh: disrupts binding of P. falciparum AMA1 to RON2 | AlphaScreen AMA1-biotinylated RON2 peptide binding | Potency, µM (top dose mostly 58.2 µM), inactives show at the top dose activity change, negative = inhibition, hits mostly inhibitors | actives 0.2% (n = 360,000);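 also: potency is read from the fitted curve at half-maximal effect; 0% = vehicle wells and -100% = peptide control; nearly all actives have a fitted effect of over 45% in size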
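AMA1 (3D7) with his tag at 25 nM final met compounds first, then biotinylated RON2 peptide at 25 nM; detection used donor plus acceptor beads, 10 µg/mL apiece, read by AlphaScreen after 30 min at room temperature.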
CHX counter: affects cycloheximide protein synthesis inhibition readout, counter-screen; max response, %; AID 2314; actives 12% (n = 300,000); cell reporter, cycloheximide protein synthesis inhibition counterscreen; in the data active = max response mostly above about 13%, no sharp cut-off; inactive = mostly below about 14%; also: read at 38.3 µM for the half of the compounds with a filed dose; 0% is about no effect
Pf growth 48h: inhibits P. falciparum growth in the first generation, 48 h; Potency, µM (doses to about 28.7 µM), for the others: at the top dose activity change, negative = inhibition, actives largely listed as inhibitors; P. falciparum luciferase growth in erythrocytes, 48 h; AID 504832; actives 5.9% (n = 310,000); also: potency is read from the fitted curve at half-maximal effect; % is scaled to controls: 0 for no effect and ±100 for the full control effect
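A one-generation exposure of luciferase-tagged malaria parasites in RPMI 1640/Albumax erythrocyte culture, 37 C and 5% CO2. Inhibition is inferred from decreased luminescence after adding detection reagent.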
SARS PLpro yeast: inhibitors of SARS-CoV papain-like protease in yeast; AID 485353; S. cerevisiae expressing SARS-CoV PLpro, growth rescue; Potency, µM (highest dose often 32.9 µM), without a hit: top-dose activity, positive = growth rescue, hits mostly activators; actives 0.19% (n = 330,000); calls by dose curve; also: potency is read from the fitted curve at half-maximal effect; 0% is about no effect; nearly all actives have a fitted effect of over 55% in size
Shiga toxin inh: inhibitors of Shiga toxin in Vero cells; Vero cells, Shiga toxin protein synthesis inhibition reporter; inhibition, % at 38.7 µM; actives 9.2% (n = 290,000); AID 2315; in the data active = inhibition mostly above about 28%, no sharp cut-off; inactive = mostly below about 43%; also: 0% is about no effect
* = called active by the depositor; i = inactive; u = inconclusive; x = no result shown; [ ] = remark or other dose. Unless noted, calls follow the shape of the dose curve; as a rule, active = well fitted curve in the direction sought with a large enough effect; inconclusive = small, poorly fitted or top-dose-only effect, or another doubt; inactive = no such curve, though single readings can be large; an effect the other way counts as inactive or inconclusive.

SMILES	Pf growth 96h	AMA1-RON2 inh	CHX counter	Pf growth 48h	SARS PLpro yeast	Shiga toxin inh
COc1ccccc1CCC(=O)Nc1ccc2c(c1)CN(CCCn1cccn1)CC2	-15%	-2%	-3	8.3µM*	-6%	7
COc1ccc(-n2cc(-c3ccccc3)c3c(=O)[nH]cnc32)cc1	10µM*	u	-7	-25%	10%	-12
Cc1ccnc(NC(=O)CNC(=O)c2ccccc2Br)c1	53%	7%	52*	46%	-1%	54*
O=C(Nc1ccc(-c2cn3c(n2)SCC3)cc1)c1ccc2ccccc2n1	u	26%	50*	3%	-3%	48*
Cc1ccc(-n2ncc3c(SCC(=O)NNC(=O)c4ccco4)ncnc32)cc1	u	50%	-1	17%	0%	6
COc1ccc(NC(=O)CCN2C(=O)NC3(CCCC3)C2=O)cc1Cl	-9%	0%	x	3%	5%	x
Fc1ccccc1N1CC(c2ccccc2)C(c2cccs2)=N1 (stereo not drawn)	12µM*	297%	0	x	-21%	-9
CC1Cc2nc(SCC(=O)NCC3CCCO3)n(Cc3ccccc3)c(=O)c2S1 (stereo not drawn)	33%	3%	13	15µM*	1%	9
c1cc(-c2ccc3c(c2)CCO3)n2cnnc2c1	x	1%	x	x	x	x
O=C(CCc1ccccc1)N/N=C/c1cc(Br)ccc1O	6.6µM*	59%	7	4.1µM*	-4%	-14
CCc1ccc(-c2ccc3nnc(SC)n3n2)cc1	16%	6%	22*	5%	-13%	17
O=C(Cc1cccs1)Nc1ccccc1-c1nc2ccccc2[nH]1	8%	27%	-4	u	-2%	-2
Cc1ccc(/C=N/N2CCN(Cc3ccc(Cl)cc3)CC2)o1	u	-11%	8	x	-13%	26
C[C@@](O)(/C=C/[C@H]1CC=CC(=O)O1)[C@@H](C[C@@H](O)\C=C/C=C\C=C\CO)OP(=O)(O)O	x	x	12	x	x	i
CC(C)CNC(=O)c1ccccc1NC(=O)Nc1ccccc1	10µM*	-3%	-2	x	6%	-5
CN1CCC(=O)N([C@H](CC#N)c2ccccc2)CC1	0%	30%	-2	-2%	3%	4
O=C(Nc1ccc(C(=O)Nc2ccccc2Cl)cc1)c1cccnc1	-11%	3%	19*	-5%	-8%	29*
CC/C(=N\NC(=O)c1ccncc1)C12CC3CC(CC(C3)C1)C2	-16%	84%	-2	x	8%	22
CCNC(=S)NNC(=O)c1cc(-c2ccc(OCC)cc2)nc2ccccc12	2%	44%	-12	u	-26%	-26
O=C(CC1NCCc2ccccc21)Nc1ccccc1 (stereo not drawn)	30%	9%	24*	45%	2%	35*
COc1ccc(/C=N/c2c(-c3ccc(OC)cc3)nc3n2CCS3)cc1	u	17%	15*	15%	-10%	31
COC(=O)[C@]1(Cc2ccccc2)N[C@H](c2ccc(-c3ccccc3)cc2)[C@@H]2C(=O)N(C)C(=O)[C@@H]21	u	-11%	x	u	-5%	x
CCOC(=O)c1sc(NC(=O)COc2ccc3c(c2)OCO3)nc1C	9%	-7%	-3	42%	-1%	-7
O=C(Nc1ccc2c(c1)OCO2)c1ccccc1	3%	-11%	53*	95%	-6%	87*
O=C(CSc1nnc(-c2ccc(O)cc2)o1)N1CCOCC1	x	0%	53*	51%	9%	114
SMILES	Pf growth 96h	AMA1-RON2 inh	CHX counter	Pf growth 48h	SARS PLpro yeast	Shiga toxin inh
Cc1ccc(C(=O)OC(C)C(=O)N(C)C2CCCCC2)cc1S(=O)(=O)N1CCCCC1 (stereo not drawn)	u	-8%	x	12µM*	8%	x
O=C(CN1CCN(c2ccccn2)CC1)N1c2ccccc2Sc2ccc(C(F)(F)F)cc21	x	u	3	4.7µM*	-11%	17
O=C(NCc1ccccc1)c1cc(-c2ccncc2)nc2ccccc12	u	16%	-2	u	-2%	8
COC(=O)c1ccc(C(=S)NCC2(N(C)C)CCCCC2)cc1	u	-7%	1	u	7%	22
COc1ccc(Cl)cc1Nc1nc(N2CCCC2)nc(N2CCCC2)n1	16%	x	-6	10%	-8%	-13
c1ccc(-c2nc3ccccc3[nH]2)cc1	353%	0%	31*	103%	-19%	47*
Cc1ccc(C(=O)c2cnc3cc4c(cc3c2S(=O)(=O)c2ccccc2)OCCO4)cc1	u	-9%[11.6 µM]	68*	3.3µM*	-8%	100*
CCOc1ccccc1NCc1nnc(-c2ccccc2)o1	10%	-15%	15*	-4%	15%	11
O=C1OCC/C1=C\NCCCN/C=C1\CCOC1=O	x	-7%	x	x	x	x
Cc1onc(-c2ccccc2)c1C(=O)N(CC(C)C)c1c(N)n(CC(C)C)c(=O)[nH]c1=O	-12%	-3%	x	-15%	0%	x
Cc1cc(=O)[nH]c(SCc2nc3ccccc3s2)n1	8%	-15%	16*	-1%	-1%	14
C(=C\c1ccccc1)/CN1CCN(C(c2cccc3ccccc23)c2nnnn2-c2ccc3c(c2)OCCO3)CC1 (stereo not drawn)	x	-30%	x	x	x	x
CCN(CC)S(=O)(=O)c1ccc(N2CCCC2)c(NC(=O)c2ccc(N3CCCC3=O)cc2)c1	12µM*	10%	x	13µM*	0%	x
Nc1cc(F)ccc1N1CCCCCC1	144%	-3%	12	1µM*	-3%	-10
O=C(O)C1C2OC(C(Br)C2Br)C1C(=O)O (stereo not drawn)	x	2%	x	x	x	x
CSc1ccc(/C=C/C(=O)N2CCCN(C)CC2)cc1	109%	0%	23*	116%	0%	52*
COc1cccc(NC(=O)Nc2nccc(C)n2)c1	12%	8%	38*	82%	-2%	72*
CC(C)c1ccc(NC(=S)NNC(=O)c2cccnc2)cc1	41%	104%	13	30%	1%	19
CN(CCCn1ccc(NC(=O)OCc2ccccc2)nc1=O)Cc1ccco1	x	-4%	x	x	x	x
CC(C)(C)n1ncc2c(=O)n(CC(=O)Nc3ccccc3)cnc21	4%	6%	12	1%	-1%	17
